Assay outcomes deposited in PubChem by several laboratories.
Rows were chosen to be rich in hits. Some 2.1% of all compounds tested hit in one or more screens of this group.
aSyn 5UTR inh = 5' untranslated region of α-synuclein, MLPCN primary screen. AID 1813. inhibition, % (tested at 7.5 µM). 300,000 tested, 0.82% active. alpha-synuclein 5'UTR reporter, inhibitor activity; in the data active = inhibition above about 60%; inconclusive = no clear call, values can overlap the other calls;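 note: H4 neuroglioblastoma cells stably carrying SNCA 5'UTR luciferase fusion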
BaF3 parental = reduces parental Ba/F3 cell viability, JAK2V617F counter-screen; CellTiter-Glo ATP luminescence; inhibition, % at 5.6 µM; 220,000 tested, 1.1% active; AID 1486;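 active = inhibition above a per-campaign cutoff, the mean inhibition of all tested compounds plus 3 SD, cut at about 27% in these data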
IEC-6 tox-1 = counter-screen for KLF5 inhibitors: cytotoxicity in IEC-6 cells; IEC-6 cytotoxicity, luminescence viability; inhibition, % at 5 µM; 290,000 tested, 0.78% active
KLF5 inh = inhibitors of KLF5 expression | DLD-1 KLF5 promoter-luciferase reporter, luminescence | inhibition, % at 5 µM | 290,000 tested, 0.23% active;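 active = inhibition above a per-plate limit of that plate's mean compound inhibition plus 3 SD, cut at about 60% in these data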;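 note: higher means less KLF5 promoter-driven luciferase light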
APP transl inh = APP translation inhibition | inhibition, % at 2 µM | AID 1285 | SH-SY5Y APP 5'UTR-luciferase reporter, luminescence | 190,000 tested, 0.82% active;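 active = inhibition above a set limit, derived from the sample mean plus 3 SD, cut at about 45% in these data; inconclusive = one replicate passes the limit while the other fails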
Ba/F3 V617F tox = reduce viability of Ba/F3 cells dependent on JAK2V617F. AID 1446. inhibition, % at 5.6 µM. 220,000 tested, 1.1% active. Ba/F3 EpoR-JAK2V617F viability, ATP luminescence;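 active = inhibition above the campaign mean plus 3 SD over all tested compounds, cut at about 24% in these data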;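 note: cytokine-independent growth of Ba/F3 cells driven by EpoR plus mutant JAK2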
KLF5 confirm = confirmation of KLF5 inhibitors | DLD-1 KLF5 promoter firefly luciferase reporter, luminescence | 610 tested, 79% active | shares compounds with KLF5 inh | inhibition, % at 4 µM;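 active = inhibition above a set limit taken from the earlier primary screen, cut at about 63% in these data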
IEC-6 tox-2 = counter-screen for KLF5 inhibitors: cytotoxicity in rat IEC-6 cells | shares compounds with KLF5 inh | IEC-6 rat intestinal cells, viability luminescence | inhibition, % at 4 µM | 610 tested, 56% active; in the data active = inhibition above about 23%;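 note: cells exposed to compounds for 48 hours before viability read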
IEC-6 tox confirm = IEC-6 cytotoxicity, confirmation assay. inhibition, % at 5 µM. shares compounds with IEC-6 tox-1. IEC-6 rat intestinal epithelial viability, luminescence. 1,900 tested, 63% active
A number is an active result; - = inactive; ? = inconclusive; . = no result given. Cut-off read from the data, not from the text of the source, unless noted: active = inhibition above about 22%; inactive = the rest.

SMILES	aSyn 5UTR inh	BaF3 parental	IEC-6 tox-1	KLF5 inh	APP transl inh	Ba/F3 V617F tox	KLF5 confirm	IEC-6 tox-2	IEC-6 tox confirm
CC(=O)Nc1sc2c(c1-c1nc3ccccc3s1)CCN(C(C)C)C2	.	73	99	62	70	95	62	23	29
CCCCCCCCCCn1ccc(=N)cc1	106	100	66	86	.	99	70	62	72
COc1cccc(C(=O)Nc2sc3c(c2C#N)CCN(C(C)=O)C3)c1	-	81	77	74	92	76	79	56	26
CCCCCCCCn1ccc(=N)cc1	62	90	43	68	.	99	-	48	43
O=C(CCC(=O)N1CCOc2ccccc21)NCc1cccnc1	-	.	-	-	.	.	.	.	.
C=CCSc1nc2sc(C)c(C)c2c(=O)n1CC=C	-	-	-	-	-	-	.	.	.
COc1ccc(C(=O)Nc2cc(C)nn2-c2cccc(F)c2)cc1OC	-	.	-	-	.	.	.	.	.
COc1cc(/C=N/NC(=O)c2ccc(COc3cc(C)ccc3C(C)C)cc2)cc(OC)c1O	-	-	-	-	-	-	.	.	.
Cc1ccnc(NC(=O)c2ccccc2NC(=O)c2ccc(Cl)cc2Cl)c1	69	.	78	67	.	.	69	49	59
C=CCN(C(=O)CCC(=O)Nc1cc(C)on1)C(C(=O)NC1CCCC1)c1ccc(CC)cc1 (centres undefined)	-	.	-	-	.	.	.	.	.
COc1ccc2c(COC(=O)c3cccc(S(=O)(=O)NCC(C)C)c3)cc(=O)oc2c1	-	.	-	-	.	.	.	.	.
CCCCC(=O)NC(c1ccc(Cl)cc1)c1ccc2cccnc2c1O (centres undefined)	-	.	57	84	.	.	88	66	68
Oc1c(C(Nc2nccs2)c2ccc(C(F)(F)F)cc2)ccc2cccnc12 (centres undefined)	-	54	44	62	66	60	84	57	62
O=C(NC(Nc1nc2ccc([N+](=O)[O-])cc2s1)(C(F)(F)F)C(F)(F)F)c1ccccc1Cl	86	81	76	77	66	100	87	90	97
CCNS(=O)(=O)c1ccc(CCC(=O)N2CCN(C(=O)OCC)CC2)cc1	-	.	-	-	.	.	.	.	.
CNC(=O)n1cc(C)c(-c2cccs2)n1	-	-	-	-	.	-	.	.	.
CCCC(=O)NC(c1ccc(Cl)cc1)c1ccc2cccnc2c1O (centres undefined)	-	.	40	78	.	.	82	77	67
COc1ccccc1C(=O)NC(=O)COC(=O)CNC(=O)c1ccc(Cl)c([N+](=O)[O-])c1	-	.	.	.	.	.	.	.	.
COc1cc(NC(=O)c2n[nH]c(=O)c3ccccc23)cc(OC)c1	-	-	-	-	.	-	.	.	.
CCCCC(=O)NC(c1ccc(N(C)C)cc1)c1ccc2cccnc2c1O (centres undefined)	62	.	62	85	.	.	88	64	86
Cc1ccccc1CSc1nc2[nH]ncc2c(=O)[nH]1	-	-	-	-	-	-	.	.	.
CCCSc1cc(NCCOC(=O)CCC)c([N+](=O)[O-])c2nonc12	-	-	-	-	-	-	.	.	.
COc1cc(C(=O)N2CCN(c3cccc(C)c3C)CC2)cc(OC)c1OC	?	71	82	72	95	70	75	59	58
CCN(CC)CCn1nc(C)nc1-c1ccccc1O	-	-	-	-	-	-	.	.	.
O=C1[C@@H]2Cc3c([nH]c4ccccc34)C(c3ccc([N+](=O)[O-])cc3)N2C(=O)CN1C1CC1 (some centres undefined)	-	.	80	69	.	.	75	45	50
N#CC(C#N)=C(Nc1ccc(F)cc1)SCc1cccc(Br)c1	?	-	30	65	-	-	68	28	41
Cc1ccc(Cl)cc1N1CCN(S(=O)(=O)c2ccc3c(c2)NC(=O)C(C)C(=O)N3)CC1 (centres undefined)	-	.	-	-	.	.	.	.	.
COc1ccc(/C(C)=N\NC(=O)c2ccc3c(c2)OCO3)cc1OC	-	-	-	-	-	-	.	.	.
